# Assay results taken from the supplement of paper PMC8728848.
# Shown is part of a subset that was picked to be rich in the strongest signals.
# How the values were obtained:
# Test in all cases: glycan array binding signal (z-score within array); higher = stronger binding
# Conditions in all cases: glycan notation: IUPAC condensed, linker removed
# Gal6S(b1-4)Glc6S = target: Gal6S(b1-4)Glc6S
# Method in brief: (§1)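 Negative Z-scores can be read as non-binding. The Z-score is calculated within each array and then averaged across arrays of one protein sequence at different concentrations or buffers and across linkers. Arrays, 3228 in all, were curated from the Consortium for Functional Glycomics database and kept only where the protein sequence was available.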
# Gal6S(b1-4)GlcNAc = target: Gal6S(b1-4)GlcNAc
# Method in brief: as §1
# GalNAc(a1-3)Gal = target: GalNAc(a1-3)Gal
# Method in brief: as §1
# GalNAc(a1-3)GalNAc = target: GalNAc(a1-3)GalNAc
# Method in brief: as §1
# GalNAc(b1-3)GalNAc = target: GalNAc(b1-3)GalNAc
# Method in brief: as §1
# GalNAc(b1-4)Gal(b1-4)Glc = target: GalNAc(b1-4)Gal(b1-4)Glc
# Method in brief: as §1
# Glc(b1-4)Glc = target: Glc(b1-4)Glc
# Method in brief: as §1
# [1] = target: GlcNAc(a1-4)Gal(b1-4)GlcNAc
# Method in brief: as §1
# [2] = target: GlcNAc(a1-4)Gal(b1-4)GlcNAc(b1-3)Gal(b1-4)GlcNAc(b1-3)Gal(b1-4)GlcNAc
# Method in brief: as §1
# [3] = target: GlcNAc(a1-4)Gal(b1-4)GlcNAc(b1-3)Gal(b1-4)[Fuc(a1-3)]GlcNAc(b1-3)Gal(b1-4)[Fuc(a1-3)]GlcNAc
# Method in brief: as §1
# [4] = target: GlcNAc(b1-3)Gal(b1-4)GlcNAc(b1-2)Man(a1-3)[GlcNAc(b1-3)Gal(b1-4)GlcNAc(b1-2)Man(a1-6)]Man(b1-4)GlcNAc(b1-4)[Fuc(a1-6)]GlcNAc
# Method in brief: as §1
# [5] = target: GlcNAc(b1-4)GlcNAc(b1-4)GlcNAc
# Method in brief: as §1
# [6] = target: GlcNAc(b1-4)[GlcNAc(b1-6)]GalNAc
# Method in brief: as §1
# Kdn(a2-6)Gal(b1-4)GlcNAc = target: Kdn(a2-6)Gal(b1-4)GlcNAc
# Method in brief: as §1
# [7] = target: Man(a1-2)Man(a1-3)[Man(a1-2)Man(a1-6)]Man
# Method in brief: as §1
# [8] = target: Neu5Ac(a2-3)Gal(b1-3)GalNAc
# Method in brief: as §1
# [9] = target: Neu5Ac(a2-3)Gal(b1-3)GalNAc(b1-4)[Neu5Ac(a2-8)Neu5Ac(a2-3)]Gal(b1-4)Glc
# Method in brief: as §1
# [10] = target: Neu5Ac(a2-3)Gal(b1-3)GlcNAc(b1-3)GalNAc
# Method in brief: as §1
# [11] = target: Neu5Ac(a2-3)Gal(b1-3)[Fuc(a1-4)]GlcNAc(b1-3)Gal(b1-3)[Fuc(a1-4)]GlcNAc
# Method in brief: as §1
# [12] = target: Neu5Ac(a2-3)Gal(b1-4)[Fuc(a1-3)]GlcNAc(b1-2)Man
# Method in brief: as §1
# [13] = target: Neu5Ac(a2-3)Gal6S(b1-4)GlcNAc
# Method in brief: as §1
# Neu5Ac(a2-6)Gal(b1-4)Glc = target: Neu5Ac(a2-6)Gal(b1-4)Glc
# Method in brief: as §1
# [14] = target: Neu5Ac(a2-6)Gal(b1-4)GlcNAc(b1-2)Man(a1-3)[Neu5Ac(a2-6)Gal(b1-4)GlcNAc(b1-2)Man(a1-6)]Man(b1-4)GlcNAc(b1-4)GlcNAc
# Method in brief: as §1
# [15] = target: Neu5Ac(a2-6)Gal(b1-4)GlcNAc(b1-2)[Neu5Ac(a2-6)Gal(b1-4)GlcNAc(b1-4)]Man(a1-3)[GlcNAc(b1-4)][Neu5Ac(a2-6)Gal(b1-4)GlcNAc(b1-4)Man(a1-6)]Man(b1-4)GlcNAc(b1-4)GlcNAc
# Method in brief: as §1
# [16] = target: Neu5Ac(a2-6)Gal(b1-4)GlcNAc(b1-3)Gal(b1-3)GlcNAc
# Method in brief: as §1
# [17] = target: Neu5Ac(a2-6)Gal(b1-4)GlcNAc(b1-3)Gal(b1-4)GlcNAc(b1-3)Gal(b1-4)GlcNAc(b1-2)Man(a1-3)[Neu5Ac(a2-6)Gal(b1-4)GlcNAc(b1-3)Gal(b1-4)GlcNAc(b1-3)Gal(b1-4)GlcNAc(b1-2)Man(a1-6)]GalNAc
# Method in brief: as §1
# [18] = target: Neu5Ac(a2-6)Gal(b1-4)GlcNAc(b1-3)Gal(b1-4)GlcNAc(b1-6)[Gal(b1-3)]GalNAc
# Method in brief: as §1
# [19] = target: Neu5Ac(a2-8)Neu5Ac(a2-3)Gal(b1-3)GalNAc(b1-4)[Neu5Ac(a2-8)Neu5Ac(a2-3)]Gal(b1-4)Glc
# Method in brief: as §1
# [20] = target: Neu5Ac(a2-8)Neu5Ac(a2-8)Neu5Ac(a2-8)Neu5Ac(a2-3)[GalNAc(b1-4)]Gal(b1-4)Glc
# Method in brief: as §1
# [21] = target: Neu5Gc(a2-3)Gal(b1-4)[Fuc(a1-3)]GlcNAc
# Method in brief: as §1
# [22] = target: Neu5Gc(a2-6)Gal(b1-4)GlcNAc
# Method in brief: as §1
binder,measurement,setting,value
"Gal 10 (Homo sapiens), Q05315 (protein) MSLLPVPYTEAASLSTGSTVTIKGRPLVCFLNEPYLQVDFHTEMKEESDIVFHFQVCFGRRVVMNSREYGAWKQQVESKNMPFQDGQEFELSISVLPDKYQVMVNGQSSYTFDHRIKPEAVKMVQVWRDISLTKFNVSYLKR",glycan array binding signal (z-score),Gal6S(b1-4)Glc6S,-0.014
same,glycan array binding signal (z-score),Gal6S(b1-4)GlcNAc,-0.568
same,glycan array binding signal (z-score),GalNAc(a1-3)Gal,-0.104
same,glycan array binding signal (z-score),GalNAc(a1-3)GalNAc,-0.834
same,glycan array binding signal (z-score),GalNAc(b1-3)GalNAc,-0.693
same,glycan array binding signal (z-score),GalNAc(b1-4)Gal(b1-4)Glc,2.27
same,glycan array binding signal (z-score),Glc(b1-4)Glc,-0.17
same,glycan array binding signal (z-score),[1],-0.744
same,glycan array binding signal (z-score),[2],0.459
same,glycan array binding signal (z-score),[3],3.48
same,glycan array binding signal (z-score),[4],-0.014
same,glycan array binding signal (z-score),[5],-0.449
same,glycan array binding signal (z-score),[6],-0.956
same,glycan array binding signal (z-score),Kdn(a2-6)Gal(b1-4)GlcNAc,0.098
same,glycan array binding signal (z-score),[7],-0.68
same,glycan array binding signal (z-score),[8],-0.079
same,glycan array binding signal (z-score),[9],0.255
same,glycan array binding signal (z-score),[10],-0.378
same,glycan array binding signal (z-score),[11],1.14
same,glycan array binding signal (z-score),[12],2.57
same,glycan array binding signal (z-score),[13],-0.415
same,glycan array binding signal (z-score),Neu5Ac(a2-6)Gal(b1-4)Glc,-0.381
same,glycan array binding signal (z-score),[14],0.509
same,glycan array binding signal (z-score),[15],2.9
same,glycan array binding signal (z-score),[16],-0.312
same,glycan array binding signal (z-score),[17],3.41
same,glycan array binding signal (z-score),[18],-0.176
same,glycan array binding signal (z-score),[19],-0.741
same,glycan array binding signal (z-score),[20],0.562
same,glycan array binding signal (z-score),[21],0.205
same,glycan array binding signal (z-score),[22],-0.495
